The results in this text go back to PubChem BioAssay (EPA / NIEHS).

Where “and” joins values, the source holds several entries; their conditions need not be identical. Equal values may be shown once. Some compounds were tested as several samples or in several runs, with calls that do not always agree. Calls of active or inactive are those of the source. Rule for the calls: active = hit-call score of the fitted dose curve at least 0.9, where 1 is the maximum; inactive = score below 0.9.

Read-out in this test: Interleukin-8 (IL8), CXCL8 (gene 3576)
The experiment in a line: BSK_BE3C_IL8: BioMAP Diversity Plus: BE3C Assay for Interleukin-8 (IL8) Biomarker Activity (AID 2284280). To be noted: primary human bronchial epithelial cells. Here is the method: BSK_BE3C is a cell-based, multiplexed-readout assay that uses bronchial epithelial cell, a human lung primary cell, with measurements taken at 24 hours after chemical dosing in a 96-well plate.BSK_BE3C_IL8 is an assay component measured in the BSK_BE3C assay. It measures IL-8 antibody related to regulation of gene expression using ELISA technology.Data from the assay component BSK_BE3C_IL8 was analyzed at the endpoint, BSK_BE3C_IL8, in the positive analysis fitting direction relative to DMSO as the negative control and baseline of activity. Using a type of binding reporter, gain or loss-of-signal activity can be used to understand protein changes. To generalize the intended target to other relatable targets, this assay endpoint is annotated to the 'cytokine' intended target family, where the subfamily is 'interleukins'.
The levels of cell surface (or secreted, indicated by the prefix "s") biomarker endpoints were measured by ELISA. Overt cytotoxicity to cells in confluent adherent cultures (all systems other than the BT system) was assessed by measuring total protein levels using sulforhodamine B (SRB) staining in parallel cultures at the time of biomarker measurements, indicated as SRB endpoints. For proliferation assays for adherent cell types, individual cell types are cultured at sub-confluence and relative cell numbers quantified by SRB staining at time points optimized for each system (48 h: 3C and CASM3C systems; 72 h: BT and HDF3CGF systems; 96 h: SAg system). SRB was performed by staining cells with 0.1% SRB after fixation with 10% TCA and reading wells at 560 nm.Viability and proliferation of PBMC (T cells) was quantified by Alamar Blue reduction for the SAg and BT systems. For PBMC viability (referred to as PBMC Cytotoxicity within the assay endpoint names), cells were plated (75,000/well in a 96-well plate) and then chemical samples added for 1 h before addition of activators, SEB and TSST-1 (20 ng/mL final concentration each). Cells were incubated for 90 h. Then, Alamar Blue (20 uL/well) (Invitrogen, Cat DAL1100) was added for 6 h, and the plates were read with a fluorescence microplate reader at 546/580 nm (excitation/emission). For PBMC proliferation, cells were plated and activated as above but incubated for only 16 h prior to addition of Alamar Blue. Plates were read after 6 h.
Turning to `Oc1c(Cl)cc(Cl)cc1Sc1cc(Cl)cc(Cl)c1O`, the AC50 is 11.7 µM (active) and 11.1 µM (active).

For `CN(Cc1cnc2nc(N)nc(N)c2n1)c1ccc(C(=O)N[C@@H](CCC(=O)O)C(=O)O)cc1`, the outcome was inactive.

With `OCC(F)(F)C(F)(F)C(F)(F)C(F)(F)C(F)(F)C(F)(F)C(F)(F)C(F)(F)C(F)(F)C(F)(F)C(F)(F)F`, the result was inactive and the concentration at half-maximal activity (AC50) is 224 nM (active).

With `O=P(O)(O)CCC(F)(F)C(F)(F)C(F)(F)C(F)(F)C(F)(F)C(F)(F)C(F)(F)C(F)(F)F`, the result was inactive.

As to `CCCCCCCCCCCC`, the AC50 is 9520 nM (active) and the result was inactive.

In the case of `O=C(O)CCC(F)(F)C(F)(F)C(F)(F)C(F)(F)C(F)(F)F`, the result was inactive.

Consider `C=CC(=O)OCCC(F)(F)C(F)(F)C(F)(F)C(F)(F)C(F)(F)C(F)(F)C(F)(F)C(F)(F)F`, for which the outcome was inactive.

Regarding `O=C(O)C(F)(F)OC(F)(F)C(F)(F)OC(F)(F)C(F)(F)OC(F)(F)C(F)(F)C(F)(F)C(F)(F)F`, the AC50 was 6.28 µM (active) and 6.03 µM (active).

With `CN(CCO)S(=O)(=O)C(F)(F)C(F)(F)C(F)(F)C(F)(F)C(F)(F)C(F)(F)C(F)(F)C(F)(F)F`, the outcome was inactive.

With `O=C1NS(=O)(=O)c2ccccc21`, the outcome was inactive.

Consider `O=P(O)(O)CCC(F)(F)C(F)(F)C(F)(F)C(F)(F)C(F)(F)C(F)(F)F`, for which the result was inactive.

For `O=C(O)CCC(F)(F)C(F)(F)C(F)(F)C(F)(F)C(F)(F)C(F)(F)F`, the result was inactive.

Take `Oc1ccc(Cc2ccccc2O)cc1`: the result was inactive.

As for `O=C(CC(=O)C(F)(F)C(F)(F)C(F)(F)F)c1cccs1`, the AC50 is 48.2 µM (active) and 55.2 µM (active).

For `O=S(=O)(O)C(F)(F)C(F)(F)C(F)(F)C(F)(F)C(F)(F)C(F)(F)C(F)(F)C(F)(F)C(F)(F)C(F)(F)F`, the outcome was inactive.

As usually defined, the AC50 is the concentration giving half of the maximal activity seen.
